Records with an inconclusive call do not appear. Active and inactive are the calls of the source. Rule for the calls, unless noted: active = hit-call score of the fitted dose curve at least 0.9, where 1 is the maximum; inconclusive = response in the unintended direction; inactive = score below 0.9.
How the values were obtained:
[1] = ATG_TCF_b_cat_CIS: Attagene CIS-FACTORIAL HepG2 Assay for human T-Cell-Factor with beta-catenin (TCF/b-cat) (AID 2282965; active = hit-call score of the fitted dose curve at least 0.9, where 1 is the maximum; inactive = score below 0.9); details: HepG2 TCF/beta-catenin cis-reporter transcription, actives raise or lower the signal
Outline: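 In this cis-format system, transfected HepG2 cells report endogenous transcription factor activity. Readout after 24 h exposure is reporter transcript abundance from RT-PCR and capillary electrophoresis, analysed for gain or loss of signal versus DMSO.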

[2] = ATG_TAL_CIS: Attagene CIS-FACTORIAL HepG2 Assay for human TAL Basal Promoter (AID 2282966; active = hit-call score of the fitted dose curve at least 0.9, where 1 is the maximum; inactive = score below 0.9;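 note: background control endpoint measuring basal TAL promoter reporter mRNA not a specific factor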); details: HepG2 Attagene cis-factorial TAL promoter reporter; actives raise or lower the signal
Outline: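 Readout: reporter mRNA, fluorescence by CE. System: HepG2, transient multi-reporter transfection, endogenous TF activity. Exposure: 24 h. Analysis: bidirectional, DMSO-normalized; background control.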

[3] = ATG_TGFb_CIS: Attagene CIS-FACTORIAL HepG2 Assay for human Transforming Growth Factor (TGF) (AID 2282967; active = hit-call score of the fitted dose curve at least 0.9, where 1 is the maximum; inactive = score below 0.9); details: HepG2 Attagene CIS TGFb reporter, mRNA transcription; actives raise or lower the signal
Outline: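 Endogenous TGFB1-linked transcription factor activity read as reporter mRNA via RT-PCR and capillary electrophoresis, 24 h after dosing transiently transfected HepG2 cells. Gain or loss of signal fitted relative to DMSO.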

[4] = target: Nuclear receptor subfamily 1 group I member 3 (Homo sapiens) (UniProt Q14994); test: ATG_CAR_TRANS: Attagene TRANS-FACTORIAL HepG2 Assay for human Constitutive Androstane Receptor (CAR) (AID 2282969); details: HepG2 Attagene TRANS-FACTORIAL CAR reporter;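 note: activators raise reporter mRNA above DMSO so AC50 marks induction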
Outline: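 HepG2 cells transiently transfected with multiplexed GAL4-UAS reporter units expressing chimeric NR-Gal4 proteins; compound exposure 24 h. Reporter mRNA measured by RT-PCR, 6-FAM labelling, HpaI digestion and capillary electrophoresis; gain-of-signal fitted against DMSO baseline.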

[5] = target: Estrogen receptor (Homo sapiens) (UniProt P03372); test: ATG_ERa_TRANS: Attagene TRANS-FACTORIAL HepG2 Assay for human Estrogen Receptor alpha (ERa) (AID 2282970); details: HepG2 Attagene TRANS ERa GAL4 reporter, mRNA
Outline: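 Transactivation via ERa-Gal4 chimera in HepG2; 24 hour incubation; reporter mRNA detected by fluorescence RT-PCR and capillary electrophoresis.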

[6] = target: Steroid hormone receptor ERR1 (Homo sapiens) (UniProt P11474); test: ATG_ERRa_TRANS: Attagene TRANS-FACTORIAL HepG2 Assay for human Estrogen-Related Receptor alpha (ERRa) (AID 2282971); details: HepG2 Attagene TRANS reporter, ERRa transactivation
Outline: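 HepG2 cells were transiently transfected with multiple GAL4-UAS reporter units, then dosed with compound for 24 h. Total RNA was reverse-transcribed, reporter cDNA PCR-amplified and fluorescently labelled, and fragments resolved by capillary electrophoresis; induction was compared with DMSO.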

[7] = target: X-box-binding protein 1 (Homo sapiens) (UniProt P17861); test: ATG_Xbp1_CIS: Attagene CIS-FACTORIAL HepG2 Assay for human X-box Binding Protein 1 (XBP1) (AID 2282972; active = hit-call score of the fitted dose curve at least 0.9, where 1 is the maximum; inactive = score below 0.9); details: HepG2 XBP1 cis-element reporter, Attagene multiplex; actives raise or lower the signal
Outline: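 HepG2 cells transiently transfected with multiple cis-element reporter units report endogenous TF activity; 24 h exposure, then reporter mRNA measured by RT-PCR, 6-FAM labelling, HpaI digestion and capillary electrophoresis. Bidirectional fitting versus DMSO.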

[8] = ATG_M_19_TRANS: Attagene TRANS-FACTORIAL HepG2 Assay for M19 Transcription Factor (Internal Marker) (AID 2282974); details: HepG2 Attagene TRANS-FACTORIAL M19 internal marker reporter
Outline: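 Transfected HepG2 (GAL4-UAS MRTUs), 24 h compound, TriZol RNA, DNase-treated RT, reporter PCR, FAM label, HpaI digest, CE fluorescence; gain vs DMSO.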

[9] = ATG_Hpa5_TRANS: Attagene TRANS-FACTORIAL HepG2 Assay for human GAL4-Hpa5 Hepatocyte Transcription Factor Basal Promoter (AID 2282975); details: HepG2 Attagene GAL4-Hpa5 transcription reporter;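 note: hits are increases in reporter mRNA over DMSO baseline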
Outline: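 Basal-promoter GAL4 background control within the HepG2 trans-factorial panel of transiently transfected reporter units. Reporter mRNA is measured 24 h after dosing by RT-PCR and capillary electrophoresis, fitted for gain of signal versus DMSO.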

[10] = target: Glucocorticoid receptor (Homo sapiens) (UniProt P04150); test: ATG_GR_TRANS: Attagene TRANS-FACTORIAL HepG2 Assay for human Glucocorticoid Receptor (GR) (AID 2282978); details: HepG2 Attagene TRANS GR reporter, mRNA transcription;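 note: activators score as hits since higher reporter transcript over DMSO is fitted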
Outline: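 After 24 h incubation with test chemical, transfected HepG2 cells were lysed for RNA; reporter cDNA was amplified, FAM-labelled, HpaI-digested and sized on a capillary analyser. Signal gain relative to DMSO was scored.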

[11] = target: Oxysterols receptor LXR-alpha (Homo sapiens) (UniProt Q13133); test: ATG_LXRa_TRANS: Attagene TRANS-FACTORIAL HepG2 Assay for human Liver X Receptor alpha (LXRa) (AID 2282980); details: HepG2 Attagene TRANS reporter, LXRa transactivation
Outline: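 Transient HepG2 transfectants, 24 h dosing, RT-PCR/CE mRNA reporter quantitation; gain-of-signal vs DMSO.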

[12] = target: Oxysterols receptor LXR-beta (Homo sapiens) (UniProt P55055); test: ATG_LXRb_TRANS: Attagene TRANS-FACTORIAL HepG2 Assay for human Liver X Receptor beta (LXRb) (AID 2282981); details: HepG2 Attagene TRANS GAL4-LXRb reporter, mRNA
Outline: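 HepG2 cells transiently transfected with multiple reporter transcription units carrying chimeric NR-Gal4 proteins acting on GAL4-UAS reporters; compound exposure 24 h. Reporter mRNA quantified by RT-PCR, 6-FAM labelling, HpaI digestion and capillary electrophoresis; gain of signal versus DMSO.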

[13] = target: Hepatocyte nuclear factor 4-alpha (Homo sapiens) (UniProt P41235); test: ATG_HNF4a_TRANS: Attagene TRANS-FACTORIAL HepG2 Assay for human Hepatocyte Nuclear Factor 4 alpha (HNF4a) (AID 2282982); details: HepG2 HNF4a transactivation reporter, mRNA readout
Outline: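 HepG2 cells transiently transfected with multiplexed GAL4-UAS reporter units responsive to chimeric NR-GAL4 proteins; compound exposure 24 h. Reporter mRNA quantified by RT-PCR, 6-FAM labelling, HpaI digestion and capillary electrophoresis; gain of signal versus DMSO baseline.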

[14] = ATG_M_06_TRANS: Attagene TRANS-FACTORIAL HepG2 Assay for M06 Transcription Factor (Internal Marker) (AID 2282983); details: HepG2 Attagene TRANS M06 internal marker reporter;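 note: reporter transcript level by RT-PCR then capillary electrophoresis fluorescence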
Outline: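 Measured by capillary electrophoresis of fluorescently labelled RT-PCR products, this endpoint reflects reporter mRNA in HepG2 cells harbouring exogenous NR-GAL4 reporter constructs after 24 h exposure, with DMSO as baseline.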

[15] = ATG_M_32_TRANS: Attagene TRANS-FACTORIAL HepG2 Assay for M32 Transcription Factor (Internal Marker) (AID 2282984); details: HepG2 Attagene TRANS M32 internal marker reporter
Outline: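 HepG2 cells transiently transfected with multiple GAL4-UAS reporter transcription units, dosed for 24 hours; reporter mRNA quantified by RT-PCR, 6-FAM primer extension, HpaI digestion and capillary electrophoresis. Gain-of-signal fitted versus DMSO baseline; internal background-control marker.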

[16] = target: Nuclear receptor subfamily 4 group A member 2 (Homo sapiens) (UniProt P43354); test: ATG_NURR1_TRANS: Attagene TRANS-FACTORIAL HepG2 Assay for human Nuclear Receptor Related Protein 1 (NURR1) (AID 2282985); details: HepG2 Attagene TRANS reporter, mRNA readout
Outline: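 HepG2 cells transiently transfected with GAL4-UAS reporter units and chimeric NR-Gal4 constructs; chemical exposure 24 h. Reporter mRNA quantified by RT-PCR, fluorescent labelling and capillary electrophoresis; gain of signal fitted relative to DMSO baseline.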

[17] = target: Transcriptional activator Myb (Homo sapiens) (UniProt P10242); test: ATG_Myb_CIS: Attagene CIS-FACTORIAL HepG2 Assay for human Myeloblastosis (Myb) Proto-Oncogene Transcription Factor (AID 2282986; active = hit-call score of the fitted dose curve at least 0.9, where 1 is the maximum; inactive = score below 0.9); details: HepG2 Attagene CIS-FACTORIAL Myb reporter transcription; actives raise or lower the signal
Outline: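 After 24 h of compound dosing, total RNA from transfected HepG2 cells is reverse-transcribed and the reporter sequences amplified, labeled and separated by capillary electrophoresis. Values come from bidirectional fitting against DMSO.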

[18] = ATG_VDRE_CIS: Attagene CIS-FACTORIAL HepG2 Assay for human Vitamin D Receptor Element (VDRE) (AID 2282968; active = hit-call score of the fitted dose curve at least 0.9, where 1 is the maximum; inactive = score below 0.9); details: HepG2 VDRE cis-reporter transcription, actives raise or lower the signal
Outline: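 HepG2 cells transiently transfected with cis-element reporter units, dosed 24 h; reporter mRNA measured by RT-PCR, 6-FAM labeling, HpaI digestion and capillary electrophoresis. Activity fitted bidirectionally against DMSO baseline.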

[19] = ATG_GAL4_TRANS: Attagene TRANS-FACTORIAL HepG2 Assay for GAL4 (Internal Marker) (AID 2282976); details: HepG2 Attagene TRANS GAL4 internal marker reporter
Outline: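 Fluorescence from capillary electrophoresis of labelled RT-PCR products quantifies reporter mRNA induction after 24 h dosing of HepG2 cells carrying transfected GAL4-UAS reporter transcription units. Vehicle DMSO serves as baseline.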

Oxysterols receptor LXR-beta (Homo sapiens), sequence (P55055 whole entry, looked up, the tested form may be a part): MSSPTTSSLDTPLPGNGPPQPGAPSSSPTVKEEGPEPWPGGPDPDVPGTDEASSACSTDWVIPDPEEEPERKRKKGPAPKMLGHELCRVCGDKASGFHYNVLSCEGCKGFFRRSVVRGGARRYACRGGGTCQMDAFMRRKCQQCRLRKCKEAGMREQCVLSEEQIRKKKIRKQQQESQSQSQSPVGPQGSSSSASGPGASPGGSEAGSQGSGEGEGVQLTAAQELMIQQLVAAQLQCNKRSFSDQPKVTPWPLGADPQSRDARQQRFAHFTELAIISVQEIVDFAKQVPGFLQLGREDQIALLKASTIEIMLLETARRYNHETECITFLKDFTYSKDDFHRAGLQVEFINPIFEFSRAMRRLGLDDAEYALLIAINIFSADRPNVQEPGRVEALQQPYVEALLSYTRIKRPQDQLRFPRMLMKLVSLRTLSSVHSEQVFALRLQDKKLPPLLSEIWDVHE
Estrogen receptor (Homo sapiens), sequence (P03372 whole entry, looked up, the tested form may be a part): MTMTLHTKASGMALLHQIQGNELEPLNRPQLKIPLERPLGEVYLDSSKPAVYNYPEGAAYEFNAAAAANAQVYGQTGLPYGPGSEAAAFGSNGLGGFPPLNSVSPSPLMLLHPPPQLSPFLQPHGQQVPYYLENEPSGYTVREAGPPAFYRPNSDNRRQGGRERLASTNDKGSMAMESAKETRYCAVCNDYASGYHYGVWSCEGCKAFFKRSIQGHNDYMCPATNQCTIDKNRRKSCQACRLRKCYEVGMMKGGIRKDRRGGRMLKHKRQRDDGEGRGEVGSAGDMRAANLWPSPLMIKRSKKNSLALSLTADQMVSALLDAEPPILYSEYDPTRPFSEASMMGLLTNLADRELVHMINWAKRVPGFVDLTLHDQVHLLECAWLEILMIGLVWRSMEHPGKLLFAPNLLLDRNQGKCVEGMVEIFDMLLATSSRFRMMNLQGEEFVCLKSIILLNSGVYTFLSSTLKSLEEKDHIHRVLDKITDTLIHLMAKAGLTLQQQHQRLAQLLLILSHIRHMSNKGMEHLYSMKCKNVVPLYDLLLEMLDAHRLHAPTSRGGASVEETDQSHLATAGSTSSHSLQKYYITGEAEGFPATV
Nuclear receptor subfamily 4 group A member 2 (Homo sapiens), sequence (P43354 whole entry, looked up, the tested form may be a part): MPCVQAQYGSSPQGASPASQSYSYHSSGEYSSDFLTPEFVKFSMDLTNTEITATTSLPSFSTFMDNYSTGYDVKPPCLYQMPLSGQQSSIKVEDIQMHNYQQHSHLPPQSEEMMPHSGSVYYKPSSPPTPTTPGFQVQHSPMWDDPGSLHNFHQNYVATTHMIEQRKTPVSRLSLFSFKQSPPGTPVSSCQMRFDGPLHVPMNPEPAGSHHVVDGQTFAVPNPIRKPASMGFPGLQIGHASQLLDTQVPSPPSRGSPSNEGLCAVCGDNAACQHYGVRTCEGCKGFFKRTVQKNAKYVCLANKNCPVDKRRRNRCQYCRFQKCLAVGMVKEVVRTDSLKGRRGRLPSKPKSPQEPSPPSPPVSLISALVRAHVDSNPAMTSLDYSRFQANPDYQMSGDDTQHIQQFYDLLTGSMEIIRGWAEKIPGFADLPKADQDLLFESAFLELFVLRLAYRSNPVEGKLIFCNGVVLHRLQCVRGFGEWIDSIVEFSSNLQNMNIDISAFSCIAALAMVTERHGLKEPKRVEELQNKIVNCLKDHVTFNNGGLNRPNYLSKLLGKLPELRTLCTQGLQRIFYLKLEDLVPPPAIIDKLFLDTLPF
X-box-binding protein 1 (Homo sapiens), sequence (P17861 whole entry, looked up): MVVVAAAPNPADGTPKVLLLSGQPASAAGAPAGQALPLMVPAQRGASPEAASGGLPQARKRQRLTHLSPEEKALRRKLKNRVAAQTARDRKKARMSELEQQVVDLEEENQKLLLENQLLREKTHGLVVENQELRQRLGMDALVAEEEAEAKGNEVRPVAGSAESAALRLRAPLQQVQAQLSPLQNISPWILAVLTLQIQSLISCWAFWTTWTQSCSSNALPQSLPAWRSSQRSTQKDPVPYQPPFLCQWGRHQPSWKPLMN
Nuclear receptor subfamily 1 group I member 3 (Homo sapiens), sequence (Q14994 whole entry, looked up, the tested form may be a part): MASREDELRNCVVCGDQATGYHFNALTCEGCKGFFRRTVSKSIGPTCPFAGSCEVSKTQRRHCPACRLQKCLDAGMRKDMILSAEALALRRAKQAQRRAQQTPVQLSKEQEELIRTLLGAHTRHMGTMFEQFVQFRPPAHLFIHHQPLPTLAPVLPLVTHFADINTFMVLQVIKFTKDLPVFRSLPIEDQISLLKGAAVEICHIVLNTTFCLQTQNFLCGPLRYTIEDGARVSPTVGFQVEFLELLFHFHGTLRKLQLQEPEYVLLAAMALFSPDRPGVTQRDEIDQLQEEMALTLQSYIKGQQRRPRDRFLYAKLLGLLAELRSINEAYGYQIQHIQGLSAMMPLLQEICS
Transcriptional activator Myb (Homo sapiens), sequence (P10242 whole entry, looked up): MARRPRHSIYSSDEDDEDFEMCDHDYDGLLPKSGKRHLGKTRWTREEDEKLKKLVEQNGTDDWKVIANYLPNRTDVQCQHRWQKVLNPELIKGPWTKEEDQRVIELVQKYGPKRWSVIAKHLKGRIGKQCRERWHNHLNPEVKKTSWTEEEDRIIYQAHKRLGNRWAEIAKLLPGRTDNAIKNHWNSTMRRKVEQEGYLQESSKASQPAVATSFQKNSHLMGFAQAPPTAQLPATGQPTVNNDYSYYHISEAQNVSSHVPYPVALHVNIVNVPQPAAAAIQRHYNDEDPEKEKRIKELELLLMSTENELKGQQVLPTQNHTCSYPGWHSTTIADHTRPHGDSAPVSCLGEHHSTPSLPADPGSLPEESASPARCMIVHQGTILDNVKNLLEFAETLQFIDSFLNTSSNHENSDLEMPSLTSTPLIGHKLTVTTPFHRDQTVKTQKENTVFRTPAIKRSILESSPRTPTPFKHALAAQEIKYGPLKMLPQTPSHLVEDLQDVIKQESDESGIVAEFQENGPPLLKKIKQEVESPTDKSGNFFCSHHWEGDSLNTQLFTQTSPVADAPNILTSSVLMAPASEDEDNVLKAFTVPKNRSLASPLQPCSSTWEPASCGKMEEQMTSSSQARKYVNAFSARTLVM
Glucocorticoid receptor (Homo sapiens), sequence (P04150 whole entry, looked up): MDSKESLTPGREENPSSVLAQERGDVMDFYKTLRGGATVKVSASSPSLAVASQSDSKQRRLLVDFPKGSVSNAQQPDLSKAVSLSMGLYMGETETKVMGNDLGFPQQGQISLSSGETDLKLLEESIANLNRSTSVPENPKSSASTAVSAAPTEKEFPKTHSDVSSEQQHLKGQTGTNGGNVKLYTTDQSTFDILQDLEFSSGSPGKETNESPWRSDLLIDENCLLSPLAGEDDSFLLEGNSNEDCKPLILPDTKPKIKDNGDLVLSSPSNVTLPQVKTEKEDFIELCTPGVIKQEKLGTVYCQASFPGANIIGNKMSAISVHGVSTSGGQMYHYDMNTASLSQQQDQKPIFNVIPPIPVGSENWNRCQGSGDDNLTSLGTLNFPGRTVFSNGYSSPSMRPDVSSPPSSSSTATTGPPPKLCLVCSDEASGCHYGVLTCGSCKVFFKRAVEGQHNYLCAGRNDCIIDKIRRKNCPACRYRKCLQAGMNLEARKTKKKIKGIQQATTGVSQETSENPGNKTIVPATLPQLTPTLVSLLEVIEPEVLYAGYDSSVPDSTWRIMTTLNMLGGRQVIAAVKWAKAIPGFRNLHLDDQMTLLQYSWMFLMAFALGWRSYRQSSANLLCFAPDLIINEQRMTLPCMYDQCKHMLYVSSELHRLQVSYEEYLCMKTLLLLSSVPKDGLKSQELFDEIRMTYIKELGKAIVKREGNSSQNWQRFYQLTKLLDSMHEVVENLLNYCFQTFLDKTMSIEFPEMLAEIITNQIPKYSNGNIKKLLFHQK
Hepatocyte nuclear factor 4-alpha (Homo sapiens), sequence (P41235 whole entry, looked up, the tested form may be a part): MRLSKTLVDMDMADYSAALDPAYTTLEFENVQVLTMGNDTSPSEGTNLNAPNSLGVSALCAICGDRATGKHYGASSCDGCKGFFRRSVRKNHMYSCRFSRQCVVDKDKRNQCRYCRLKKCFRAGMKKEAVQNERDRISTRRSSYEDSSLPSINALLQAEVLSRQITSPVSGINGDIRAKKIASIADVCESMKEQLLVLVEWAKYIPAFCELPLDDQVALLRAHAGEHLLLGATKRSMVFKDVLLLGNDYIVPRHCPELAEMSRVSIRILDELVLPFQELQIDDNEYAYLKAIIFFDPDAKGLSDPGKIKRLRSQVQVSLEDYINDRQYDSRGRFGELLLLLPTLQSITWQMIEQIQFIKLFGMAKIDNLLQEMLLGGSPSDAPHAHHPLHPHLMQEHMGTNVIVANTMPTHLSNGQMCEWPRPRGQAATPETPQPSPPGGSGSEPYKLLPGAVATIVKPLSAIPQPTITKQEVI
Oxysterols receptor LXR-alpha (Homo sapiens), sequence (Q13133 whole entry, looked up): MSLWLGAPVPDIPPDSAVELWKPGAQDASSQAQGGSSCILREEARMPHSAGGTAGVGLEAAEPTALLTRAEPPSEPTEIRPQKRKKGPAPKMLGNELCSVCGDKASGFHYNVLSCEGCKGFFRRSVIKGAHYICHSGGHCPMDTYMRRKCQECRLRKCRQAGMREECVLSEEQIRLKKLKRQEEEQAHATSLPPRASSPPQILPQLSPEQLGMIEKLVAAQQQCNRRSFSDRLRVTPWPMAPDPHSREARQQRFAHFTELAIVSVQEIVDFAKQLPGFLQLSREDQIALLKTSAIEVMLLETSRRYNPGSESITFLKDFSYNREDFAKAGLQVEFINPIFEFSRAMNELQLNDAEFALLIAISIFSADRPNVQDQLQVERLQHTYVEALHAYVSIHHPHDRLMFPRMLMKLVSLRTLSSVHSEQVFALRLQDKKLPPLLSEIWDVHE

## CCC(C)(NC(=O)c1cc(Cl)c(C)c(Cl)c1)C(=O)CCl (stereo unspecified)
[1]
  outcome: inactive
[2]
  outcome: inactive
[3]
  outcome: inactive
[4]
  outcome: inactive
[5]
  outcome: inactive
[6]
  outcome: inactive
[7]
  outcome: inactive
[8]
  outcome: inactive
[9]
  outcome: inactive
[10]
  outcome: inactive
[11]
  outcome: inactive
[12]
  outcome: inactive
[13]
  outcome: inactive
[14]
  outcome: inactive
[15]
  outcome: inactive
[16]
  outcome: inactive
[17]
  outcome: inactive

## N#CN
[1]
  outcome: inactive
[2]
  outcome: inactive
[3]
  outcome: inactive
[18]
  outcome: inactive
[4]
  outcome: inactive
[5]
  outcome: inactive
[7]
  outcome: inactive
[12]
  outcome: inactive
[13]
  outcome: inactive
[14]
  outcome: inactive
[15]
  outcome: inactive
[16]
  outcome: inactive
[17]
  outcome: inactive

## CNC(=O)Oc1cccc(N=CN(C)C)c1
[1]
  outcome: inactive
[2]
  outcome: inactive
[3]
  outcome: inactive
[18]
  AC50: 82.3 µM (active)
[4]
  outcome: inactive
[5]
  outcome: inactive
[7]
  AC50: 90.4 µM (active)
[9]
  outcome: inactive
[11]
  outcome: inactive
[12]
  outcome: inactive
[13]
  outcome: inactive
[14]
  outcome: inactive
[17]
  outcome: inactive

## CNC(=O)/C=C(\C)OP(=O)(OC)OC
[1]
  outcome: inactive
[2]
  outcome: inactive
[3]
  outcome: inactive
[18]
  outcome: inactive
[4]
  outcome: inactive
[5]
  outcome: inactive
[7]
  outcome: inactive
[10]
  outcome: inactive
[12]
  outcome: inactive
[13]
  outcome: inactive
[14]
  outcome: inactive
[15]
  outcome: inactive
[17]
  outcome: inactive

## CCS(=O)(=O)c1cccnc1S(=O)(=O)NC(=O)Nc1nc(OC)cc(OC)n1
[1]
  outcome: inactive
[2]
  outcome: inactive
[3]
  outcome: inactive
[18]
  outcome: inactive
[4]
  outcome: inactive
[6]
  outcome: inactive
[7]
  outcome: inactive
[10]
  outcome: inactive
[12]
  outcome: inactive
[13]
  outcome: inactive
[14]
  outcome: inactive
[15]
  outcome: inactive
[16]
  outcome: inactive
[17]
  outcome: inactive

## O=C(O)COc1ccc(Cl)cc1Cl
[1]
  outcome: inactive
[2]
  outcome: inactive
[3]
  outcome: inactive
[18]
  outcome: inactive
[7]
  outcome: inactive
[8]
  outcome: inactive
[9]
  outcome: inactive
[19]
  outcome: inactive
[10]
  outcome: inactive
[13]
  outcome: inactive
[14]
  outcome: inactive
[15]
  outcome: inactive
[16]
  outcome: inactive
[17]
  outcome: inactive

## Cc1cc(C)nc(NC(=O)NS(=O)(=O)c2ccccc2C(=O)OC2COC2)n1
[1]
  outcome: inactive
[2]
  outcome: inactive
[3]
  outcome: inactive
[18]
  AC50: 50 µM (active)
[4]
  outcome: inactive
[5]
  outcome: inactive
[7]
  outcome: inactive
[10]
  outcome: inactive
[12]
  outcome: inactive
[13]
  outcome: inactive
[14]
  outcome: inactive
[17]
  outcome: inactive
